{"source": "PubChem BioAssay AID977611", "origin": "cited, not measured here", "test": "PubChem AID 977611", "details": "PDB protein-ligand complexes, literature Kd", "note": "Out of some 3,900 compounds screened, about 3,900 (100%) were called active. No cut-off is given here; in the data, nearly all actives have Kd up to about 4200 µM. The set was probably picked from earlier hits. The list shows a part of the results. Starred links: 1 amine or outer side, 2 acyl side, 3 side chain; linkers in the order of their positions; H or OH if unused. Where a SMILES comes first, the peptide text is derived from it. Non-standard residues stand in square brackets, D forms with d. Residues, ends and D or L forms follow the SMILES beside them. Peptide text beside a SMILES is read from it. The star is where a group is joined. *: point of attachment. X1 = C[C@@H]1CCCN1*; Orn(CH(NH2)2) = NC(N)NCCC[C@H](N)C(=O)O; Propyl = CCC*"}
{"compound": "CC[C@H](C)[C@H](NC(=O)CNC(=O)[C@H](CCC(=O)O)NC(=O)[C@@H](N)CCC(=O)O)C(=O)N[C@@H](Cc1c[nH]c2ccccc12)C(=O)N[C@@H](C)C(=O)O", "note": "(H-EEGIWA-OH)", "values": [{"measurement": "Kd", "setting": "protein: RIM1? PDZ Domain, PDB entry 1zub", "result": "270 nM (active)"}]}
{"compound": "CC(C)C[C@H](NC(=O)[C@H](Cc1ccc(O)cc1)NC(=O)[C@H](CCC(=O)O)NC(=O)[C@H](CCC(=O)O)NC(=O)[C@H](Cc1c[nH]c2ccccc12)NC(=O)[C@H](CO)NC(=O)[C@@H](NC(=O)[C@H](Cc1ccccc1)NC(=O)[C@@H](NC(=O)[C@@H](N[C@@H](C)O)[C@@H](C)O)C(C)C)[C@@H](C)O)C(=O)N[C@@H](CC(=O)O)C(=O)N[C@@H](Cc1c[nH]c2ccccc12)C(=O)N[C@H](C(N)=O)C(C)C", "note": "(H-[X1]VFTSWEEYLDWV-NH2)", "values": [{"measurement": "Kd", "setting": "protein: Proprotein convertase subtilisin/kexin type 9, PDB entry 4nmx", "result": "660 nM (active)"}]}
{"compound": "H-DDYLWGLEAGEGISDLFD-OH", "values": [{"measurement": "Kd", "setting": "protein: retinoblastoma (Rb), PDB entry 1n4m", "result": "190 nM (active)"}]}
{"compound": "CC1(C)Nc2nc(N)[nH]c(=O)c2N=C1C(=O)NCC(=O)NCCS(=O)(=O)C[C@H]1O[C@@H](n2cnc3c(N)ncnc32)[C@H](O)[C@@H]1O", "values": [{"measurement": "Kd", "setting": "protein: 2-amino-4-hydroxy-6-hydroxymethyldihydropteridine pyrophosphokinase/dihydropteroate synthase HPPK-DHPS, PDB entry 4pzv", "result": "2000 nM (active)"}]}
{"compound": "H-VPPPVPPPPS-OH", "values": [{"measurement": "Kd", "setting": "protein: Ponsin, PDB entry 2o9v", "result": "288000 nM (active)"}]}
{"compound": "C[C@H](N)C(=O)N1CCC[C@H]1C(=O)N1CCC[C@H]1C(=O)N[C@@H](CO)C(=O)N[C@@H](CC(N)=O)C(=O)N1CCC[C@H]1C(=O)N1CCC[C@H]1C(=O)N1CCC[C@H]1C(=O)N[C@@H](CCCNC(N)N)C(=O)N1CCC[C@H]1C(=O)N1CCC[C@H]1C", "note": "(H-APPSNPPP[Orn(CH(NH2)2)]P-X1)", "values": [{"measurement": "Kd", "setting": "protein: tandem SH3domains of p47phox, PDB entry 1ov3", "result": "190 nM (active)"}]}
{"compound": "CC(=O)N[C@H](C(=O)N1CCC[C@H]1C(=O)N1CCC[C@H]1C(=O)N1CCC[C@H]1C(=O)N[C@H](C(=O)N1CCC[C@H]1C(=O)N1CCC[C@H]1C(=O)N[C@@H](CCCNC(N)N)C(=O)N[C@@H](CCCNC(N)N)C(=O)N[C@@H](CCCNC(N)N)C(N)=O)C(C)C)C(C)C", "values": [{"measurement": "Kd", "setting": "protein: Grb2(N-terminal SH3 domain), PDB entry 3gbq", "result": "3500 nM (active)"}]}
{"compound": "CCCOC[C@H](NC(=O)[C@@H](NC(=O)[C@@H]1CCCN1C(=O)[C@@H](NC(=O)[C@@H](NC(C)=O)C(C)C)[C@@H](C)O)C(C)C)C(=O)N[C@H](C(=O)N[C@@H](C)C(N)=O)[C@@H](C)O", "note": "(Ac-VTPVS(Propyl)TA-NH2)", "values": [{"measurement": "Kd", "setting": "protein: UDP-N-ACETYLGLUCOSAMINE--PEPTIDE N-ACETYLGLUCOSAMINYLTRANSFERASE 110 KDA SUBUNIT, PDB entry 4cdr", "result": "7900 nM (active)"}]}
{"compound": "H-GTCVAARTRPVLSY-OH", "values": [{"measurement": "Kd", "setting": "protein: WD REPEAT-CONTAINING PROTEIN 5, WDR5, PDB entry 4cy1", "result": "181 nM (active)"}]}
{"compound": "H-GGRRPYIL-OH", "values": [{"measurement": "Kd", "setting": "protein: Neurotensin Receptor 1 Mutant TM86V Delta-IC3A, PDB entry 3zev", "result": "2.3 nM (active)"}]}
{"compound": "CNC(=O)C[C@@H]1NC(=O)c2csc(n2)-c2ccc(-c3nc(N(CCCCC(=O)O)C(=O)OC4CCC(C(=O)O)CC4)cs3)nc2-c2csc(n2)-c2csc(n2)[C@H]([C@@H](O)c2ccccc2)NC(=O)CNC(=O)c2nc(sc2COC)[C@H](C(C)C)NC(=O)c2nc1sc2C", "note": "(stereo partly specified)", "values": [{"measurement": "Kd", "setting": "protein: E. coli K-12 Elongation factor Tu 1, PDB entry 3u2q", "result": "6 nM (active)"}]}
